Measured values from publication PMC7862700, “An all-to-all approach to the identification of sequence-specific readers for epigenetic DNA modifications on cytosine”.

Assays:
Assay in all cases: DAPPL (digital affinity profiling via proximity ligation, sequencing); 10 mM Tris-HCl pH 7.5, 50 mM NaCl, 1 mM DTT, 4% glycerol, room temperature, 30 min; GST-TFs on glutathione beads, 16-mer random dsDNA library, 0.1% formaldehyde crosslink after washing; high values mean tight binding
FLI1 = biological target: T1, FLI1 (Homo sapiens, UniProt Q01543 1-452); details: protein: recombinant; tags: N-terminal GST; dsDNA, one strand shown
T1 sequence: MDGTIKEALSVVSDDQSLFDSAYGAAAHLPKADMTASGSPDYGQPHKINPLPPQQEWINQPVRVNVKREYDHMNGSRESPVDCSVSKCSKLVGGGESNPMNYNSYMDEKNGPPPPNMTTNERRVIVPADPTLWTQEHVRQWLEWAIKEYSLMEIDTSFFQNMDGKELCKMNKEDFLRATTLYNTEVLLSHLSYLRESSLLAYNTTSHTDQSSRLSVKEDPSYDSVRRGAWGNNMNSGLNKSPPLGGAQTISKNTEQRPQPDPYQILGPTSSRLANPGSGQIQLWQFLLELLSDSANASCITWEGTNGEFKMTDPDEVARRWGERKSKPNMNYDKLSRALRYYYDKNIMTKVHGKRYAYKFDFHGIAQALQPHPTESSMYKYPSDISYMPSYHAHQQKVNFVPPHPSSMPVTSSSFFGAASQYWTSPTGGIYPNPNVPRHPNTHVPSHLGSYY
Summary of the method: (§1)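 Sequencing on an Illumina NextSeq500 followed washing, crosslinking with 0.1% formaldehyde, proximity ligation (BsaI/T4 ligase, 1 h, 37 °C) and PCR amplification of pools that had been incubated for 30 min at room temperature with 200 nmole of a random double-stranded 16-mer DNA library in Tris/NaCl/DTT/glycerol buffer. Each pool held DNA-barcoded human transcription factors, expressed in yeast as GST fusions and captured on glutathione beads, plus a tag-only sample. Binding signal is a hexamer's read frequency for a factor divided by its frequency in the tag-only sample.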

ELK1 = biological target: T2, ELK1 (Homo sapiens, UniProt P19419 1-428); details: protein: recombinant; tags: N-terminal GST; dsDNA, one strand shown
T2 sequence: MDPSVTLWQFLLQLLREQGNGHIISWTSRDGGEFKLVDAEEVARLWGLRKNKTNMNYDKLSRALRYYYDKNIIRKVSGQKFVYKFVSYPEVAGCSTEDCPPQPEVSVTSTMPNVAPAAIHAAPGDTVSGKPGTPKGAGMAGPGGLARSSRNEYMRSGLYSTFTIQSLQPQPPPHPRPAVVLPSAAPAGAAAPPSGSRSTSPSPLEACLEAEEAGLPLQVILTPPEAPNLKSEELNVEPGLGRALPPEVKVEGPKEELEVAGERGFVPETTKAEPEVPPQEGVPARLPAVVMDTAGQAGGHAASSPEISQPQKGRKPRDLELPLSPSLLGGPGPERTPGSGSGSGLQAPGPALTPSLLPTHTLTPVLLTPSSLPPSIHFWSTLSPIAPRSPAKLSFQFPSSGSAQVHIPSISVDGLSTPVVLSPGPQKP
Summary of the method: as §1

GABPA = biological target: T3, GABPA (Homo sapiens, UniProt Q06546 1-454); details: protein: recombinant; tags: N-terminal GST; dsDNA, one strand shown
T3 sequence: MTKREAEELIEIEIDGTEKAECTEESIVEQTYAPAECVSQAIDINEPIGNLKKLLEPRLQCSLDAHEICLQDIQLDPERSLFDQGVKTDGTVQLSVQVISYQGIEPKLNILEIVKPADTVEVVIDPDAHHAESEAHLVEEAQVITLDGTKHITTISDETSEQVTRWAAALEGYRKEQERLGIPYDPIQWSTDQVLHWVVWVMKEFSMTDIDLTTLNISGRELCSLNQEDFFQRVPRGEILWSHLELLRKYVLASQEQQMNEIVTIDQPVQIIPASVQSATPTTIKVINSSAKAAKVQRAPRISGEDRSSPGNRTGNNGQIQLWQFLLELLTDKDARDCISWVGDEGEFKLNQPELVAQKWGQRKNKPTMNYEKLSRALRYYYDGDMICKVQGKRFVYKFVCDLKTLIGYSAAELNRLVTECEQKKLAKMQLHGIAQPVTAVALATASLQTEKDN
Summary of the method: as §1

ERG = biological target: T4, ERG (Homo sapiens, UniProt P11308 1-479); details: protein: recombinant; tags: N-terminal GST; dsDNA, one strand shown
T4 sequence: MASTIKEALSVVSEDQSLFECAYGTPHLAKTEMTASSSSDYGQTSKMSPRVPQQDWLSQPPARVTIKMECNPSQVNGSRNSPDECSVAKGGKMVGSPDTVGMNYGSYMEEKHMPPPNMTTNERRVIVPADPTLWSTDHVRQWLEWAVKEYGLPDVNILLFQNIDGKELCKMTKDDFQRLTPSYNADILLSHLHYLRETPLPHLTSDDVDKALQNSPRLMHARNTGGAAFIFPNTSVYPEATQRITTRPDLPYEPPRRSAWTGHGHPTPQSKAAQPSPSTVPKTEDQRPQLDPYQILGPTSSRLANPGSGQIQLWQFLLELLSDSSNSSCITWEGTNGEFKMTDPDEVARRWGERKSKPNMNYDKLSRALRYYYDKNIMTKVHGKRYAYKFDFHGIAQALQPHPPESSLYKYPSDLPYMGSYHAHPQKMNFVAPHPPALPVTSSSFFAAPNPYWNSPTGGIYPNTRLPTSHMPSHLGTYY
Summary of the method: as §1

ELF1 = ELF1 (Homo sapiens, UniProt P32519 1-619); details: protein: recombinant; tags: N-terminal GST; dsDNA, one strand shown
Summary of the method: as §1

EHF = biological target: T5, EHF (Homo sapiens, UniProt Q9NZC4 1-300); details: protein: recombinant; tags: N-terminal GST; dsDNA, one strand shown
T5 sequence: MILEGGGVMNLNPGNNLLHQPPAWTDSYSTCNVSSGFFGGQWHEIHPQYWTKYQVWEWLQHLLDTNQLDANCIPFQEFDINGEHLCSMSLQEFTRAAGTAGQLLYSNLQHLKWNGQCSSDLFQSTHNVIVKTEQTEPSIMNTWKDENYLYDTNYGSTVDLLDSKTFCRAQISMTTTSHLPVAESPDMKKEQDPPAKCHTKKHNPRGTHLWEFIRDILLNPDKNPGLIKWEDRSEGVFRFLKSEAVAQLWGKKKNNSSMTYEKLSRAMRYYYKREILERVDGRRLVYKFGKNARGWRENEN
Summary of the method: as §1

SPI1 = SPI1 (Homo sapiens, UniProt P17947 1-270); details: protein: recombinant; tags: N-terminal GST; dsDNA, one strand shown
Summary of the method: as §1

SPIB = SPIB (Homo sapiens, UniProt Q01892 1-262); details: protein: recombinant; tags: N-terminal GST; dsDNA, one strand shown
Summary of the method: as §1

ELK3 = biological target: T6, ELK3 (Homo sapiens, UniProt P41970 1-407); details: protein: recombinant; tags: N-terminal GST; dsDNA, one strand shown
T6 sequence: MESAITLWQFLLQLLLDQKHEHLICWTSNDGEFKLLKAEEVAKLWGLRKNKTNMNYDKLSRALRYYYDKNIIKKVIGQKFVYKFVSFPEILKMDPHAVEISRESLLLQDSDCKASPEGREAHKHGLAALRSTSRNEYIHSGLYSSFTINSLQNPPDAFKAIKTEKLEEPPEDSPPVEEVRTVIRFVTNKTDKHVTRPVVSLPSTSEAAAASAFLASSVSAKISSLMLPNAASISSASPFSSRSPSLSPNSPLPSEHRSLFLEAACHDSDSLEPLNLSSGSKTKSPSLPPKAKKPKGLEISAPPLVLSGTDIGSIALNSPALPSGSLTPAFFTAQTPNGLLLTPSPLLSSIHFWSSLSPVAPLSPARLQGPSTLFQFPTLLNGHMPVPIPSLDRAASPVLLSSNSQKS
Summary of the method: as §1

FEV = biological target: T7, FEV (Homo sapiens, UniProt Q99581 1-238); details: protein: recombinant; tags: N-terminal GST; dsDNA, one strand shown
T7 sequence: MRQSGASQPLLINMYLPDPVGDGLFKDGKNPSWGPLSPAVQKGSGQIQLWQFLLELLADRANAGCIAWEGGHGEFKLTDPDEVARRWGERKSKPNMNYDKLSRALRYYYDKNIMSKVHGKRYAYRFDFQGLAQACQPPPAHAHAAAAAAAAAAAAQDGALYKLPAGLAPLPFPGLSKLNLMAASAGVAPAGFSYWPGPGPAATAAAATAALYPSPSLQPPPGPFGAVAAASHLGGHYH
Summary of the method: as §1

ETV5 = ETV5 (Homo sapiens, UniProt P41161 1-510); details: protein: recombinant; tags: N-terminal GST; dsDNA, one strand shown
Summary of the method: as §1

HSF1 = HSF1 (Homo sapiens, UniProt Q00613 1-529); details: protein: recombinant; tags: N-terminal GST; chain copies: 3; dsDNA, one strand shown
Summary of the method: as §1

SPIC = biological target: T8, SPIC (Homo sapiens, UniProt Q8N5J4 1-248); details: protein: recombinant; tags: N-terminal GST; dsDNA, one strand shown
T8 sequence: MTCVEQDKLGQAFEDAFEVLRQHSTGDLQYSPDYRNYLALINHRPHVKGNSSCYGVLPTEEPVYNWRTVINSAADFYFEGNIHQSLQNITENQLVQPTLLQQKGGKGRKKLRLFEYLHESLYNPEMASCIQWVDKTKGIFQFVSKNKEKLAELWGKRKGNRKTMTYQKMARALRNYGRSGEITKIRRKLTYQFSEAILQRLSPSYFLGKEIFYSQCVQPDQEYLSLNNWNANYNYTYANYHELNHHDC
Summary of the method: as §1

ELF4 = ELF4 (Homo sapiens, UniProt Q99607 1-663); details: protein: recombinant; tags: N-terminal GST; dsDNA, one strand shown
Summary of the method: as §1

ELK4 = biological target: T9, ELK4 (Homo sapiens, UniProt P28324-2 1-405); details: protein: recombinant; tags: N-terminal GST; dsDNA, one strand shown
T9 sequence: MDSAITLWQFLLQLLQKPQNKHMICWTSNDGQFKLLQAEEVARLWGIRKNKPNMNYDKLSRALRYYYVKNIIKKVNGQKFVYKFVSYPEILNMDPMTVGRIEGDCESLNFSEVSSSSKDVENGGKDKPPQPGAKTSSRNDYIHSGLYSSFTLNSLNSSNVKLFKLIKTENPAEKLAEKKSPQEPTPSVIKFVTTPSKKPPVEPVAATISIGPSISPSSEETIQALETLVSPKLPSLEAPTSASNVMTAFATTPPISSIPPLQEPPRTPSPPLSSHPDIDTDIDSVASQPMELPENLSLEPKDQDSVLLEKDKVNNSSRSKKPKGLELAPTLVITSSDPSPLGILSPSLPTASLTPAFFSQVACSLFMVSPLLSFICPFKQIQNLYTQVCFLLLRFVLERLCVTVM
Summary of the method: as §1

ETV2 = biological target: T10, ETV2 (Homo sapiens, UniProt O00321 1-342); details: protein: recombinant; tags: N-terminal GST; dsDNA, one strand shown
T10 sequence: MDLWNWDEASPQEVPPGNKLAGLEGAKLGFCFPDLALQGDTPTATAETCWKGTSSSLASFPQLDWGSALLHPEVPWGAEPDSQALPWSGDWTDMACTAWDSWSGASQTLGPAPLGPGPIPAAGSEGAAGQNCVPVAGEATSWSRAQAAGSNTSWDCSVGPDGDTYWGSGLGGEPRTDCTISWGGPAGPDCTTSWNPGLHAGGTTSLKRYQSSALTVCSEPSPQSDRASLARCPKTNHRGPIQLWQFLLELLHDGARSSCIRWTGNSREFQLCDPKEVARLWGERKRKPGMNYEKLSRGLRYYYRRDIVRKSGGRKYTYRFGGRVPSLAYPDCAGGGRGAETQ
Summary of the method: as §1

ELF3 = biological target: T11, ELF3 (Homo sapiens, UniProt P78545 1-371); details: protein: recombinant; tags: N-terminal GST; dsDNA, one strand shown
T11 sequence: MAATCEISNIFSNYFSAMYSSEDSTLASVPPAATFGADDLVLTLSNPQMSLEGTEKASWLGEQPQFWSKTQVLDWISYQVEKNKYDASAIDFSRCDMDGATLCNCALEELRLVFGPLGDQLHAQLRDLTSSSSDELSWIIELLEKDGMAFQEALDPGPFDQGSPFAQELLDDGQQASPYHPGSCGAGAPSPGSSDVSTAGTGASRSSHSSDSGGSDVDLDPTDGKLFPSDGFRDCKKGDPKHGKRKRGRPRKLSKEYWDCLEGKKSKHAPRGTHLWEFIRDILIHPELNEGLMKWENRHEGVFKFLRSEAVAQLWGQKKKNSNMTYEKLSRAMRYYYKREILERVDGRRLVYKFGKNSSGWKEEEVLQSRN
Summary of the method: as §1

CRX = CRX (Homo sapiens, UniProt O43186 1-299); details: protein: recombinant; tags: N-terminal GST; dsDNA, one strand shown
Summary of the method: as §1

ETV1 = ETV1 (Homo sapiens, UniProt P50549 1-477); details: protein: recombinant; tags: N-terminal GST; dsDNA, one strand shown
Summary of the method: as §1

Sequence of ETV5 (P41161 whole entry): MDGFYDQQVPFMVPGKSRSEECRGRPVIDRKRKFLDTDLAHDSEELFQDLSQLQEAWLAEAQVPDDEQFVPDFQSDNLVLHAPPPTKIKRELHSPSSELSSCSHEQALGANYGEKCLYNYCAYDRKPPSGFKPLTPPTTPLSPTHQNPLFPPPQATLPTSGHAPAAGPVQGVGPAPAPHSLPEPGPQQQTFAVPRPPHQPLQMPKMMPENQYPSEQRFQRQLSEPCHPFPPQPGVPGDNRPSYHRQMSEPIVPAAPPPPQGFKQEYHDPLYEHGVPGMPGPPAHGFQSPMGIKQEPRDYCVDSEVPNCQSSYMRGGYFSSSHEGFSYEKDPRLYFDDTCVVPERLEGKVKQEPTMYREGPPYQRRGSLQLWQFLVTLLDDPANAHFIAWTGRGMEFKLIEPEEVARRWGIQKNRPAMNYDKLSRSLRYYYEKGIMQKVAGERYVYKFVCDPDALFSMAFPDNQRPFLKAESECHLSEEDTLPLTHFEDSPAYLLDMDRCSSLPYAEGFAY
Sequence of HSF1 (Q00613 whole entry): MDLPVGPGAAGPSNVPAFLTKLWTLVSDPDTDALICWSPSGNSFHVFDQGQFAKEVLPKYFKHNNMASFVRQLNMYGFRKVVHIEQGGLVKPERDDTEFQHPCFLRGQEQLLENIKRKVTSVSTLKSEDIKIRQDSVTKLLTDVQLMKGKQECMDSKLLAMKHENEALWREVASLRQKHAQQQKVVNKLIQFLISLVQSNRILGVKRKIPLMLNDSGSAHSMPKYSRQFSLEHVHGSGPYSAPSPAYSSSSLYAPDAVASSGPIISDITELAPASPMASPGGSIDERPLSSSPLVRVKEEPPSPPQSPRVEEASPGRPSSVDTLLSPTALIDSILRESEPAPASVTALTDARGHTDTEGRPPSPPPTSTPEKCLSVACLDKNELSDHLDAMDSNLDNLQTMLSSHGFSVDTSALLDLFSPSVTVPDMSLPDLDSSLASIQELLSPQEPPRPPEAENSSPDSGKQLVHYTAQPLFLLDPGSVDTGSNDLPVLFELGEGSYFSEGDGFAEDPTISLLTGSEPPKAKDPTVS
Sequence of SPIB (Q01892 whole entry): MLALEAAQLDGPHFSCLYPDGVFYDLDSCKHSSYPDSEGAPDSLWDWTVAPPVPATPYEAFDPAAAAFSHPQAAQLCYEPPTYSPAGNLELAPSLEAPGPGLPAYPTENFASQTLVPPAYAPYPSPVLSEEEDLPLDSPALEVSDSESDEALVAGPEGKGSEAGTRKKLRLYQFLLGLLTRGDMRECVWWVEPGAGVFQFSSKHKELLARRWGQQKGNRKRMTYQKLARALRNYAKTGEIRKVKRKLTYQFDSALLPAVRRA
Sequence of ELF4 (Q99607 whole entry): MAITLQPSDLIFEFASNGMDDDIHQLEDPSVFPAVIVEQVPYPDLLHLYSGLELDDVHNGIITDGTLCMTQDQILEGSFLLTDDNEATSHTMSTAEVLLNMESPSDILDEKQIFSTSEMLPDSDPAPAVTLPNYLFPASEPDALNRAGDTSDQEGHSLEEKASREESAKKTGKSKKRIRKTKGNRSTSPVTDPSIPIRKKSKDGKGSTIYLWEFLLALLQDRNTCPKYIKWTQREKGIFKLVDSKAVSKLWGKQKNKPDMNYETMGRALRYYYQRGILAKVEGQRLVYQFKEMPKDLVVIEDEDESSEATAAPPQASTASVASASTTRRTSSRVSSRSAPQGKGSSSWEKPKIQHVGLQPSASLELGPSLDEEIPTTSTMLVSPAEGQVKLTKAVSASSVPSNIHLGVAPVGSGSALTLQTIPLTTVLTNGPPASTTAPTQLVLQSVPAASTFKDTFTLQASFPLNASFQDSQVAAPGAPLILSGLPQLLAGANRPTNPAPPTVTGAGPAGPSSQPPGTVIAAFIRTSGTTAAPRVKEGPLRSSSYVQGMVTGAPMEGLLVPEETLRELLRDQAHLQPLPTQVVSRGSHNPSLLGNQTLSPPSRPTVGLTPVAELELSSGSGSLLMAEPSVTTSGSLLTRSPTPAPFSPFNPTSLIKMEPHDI
Sequence of ETV1 (P50549 whole entry): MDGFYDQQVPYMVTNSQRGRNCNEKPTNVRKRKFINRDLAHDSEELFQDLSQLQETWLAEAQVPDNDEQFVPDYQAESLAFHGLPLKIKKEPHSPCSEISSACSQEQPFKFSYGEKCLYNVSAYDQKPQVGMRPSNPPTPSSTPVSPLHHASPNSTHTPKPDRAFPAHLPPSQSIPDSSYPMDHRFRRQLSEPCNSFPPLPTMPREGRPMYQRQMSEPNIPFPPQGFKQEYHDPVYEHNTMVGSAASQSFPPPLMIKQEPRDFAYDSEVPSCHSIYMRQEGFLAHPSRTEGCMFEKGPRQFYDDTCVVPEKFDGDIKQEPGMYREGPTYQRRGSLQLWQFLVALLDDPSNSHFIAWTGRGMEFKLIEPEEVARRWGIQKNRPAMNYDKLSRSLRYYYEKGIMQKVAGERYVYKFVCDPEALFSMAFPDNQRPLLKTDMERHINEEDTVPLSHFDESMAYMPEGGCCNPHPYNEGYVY
Sequence of ELF1 (P32519 whole entry): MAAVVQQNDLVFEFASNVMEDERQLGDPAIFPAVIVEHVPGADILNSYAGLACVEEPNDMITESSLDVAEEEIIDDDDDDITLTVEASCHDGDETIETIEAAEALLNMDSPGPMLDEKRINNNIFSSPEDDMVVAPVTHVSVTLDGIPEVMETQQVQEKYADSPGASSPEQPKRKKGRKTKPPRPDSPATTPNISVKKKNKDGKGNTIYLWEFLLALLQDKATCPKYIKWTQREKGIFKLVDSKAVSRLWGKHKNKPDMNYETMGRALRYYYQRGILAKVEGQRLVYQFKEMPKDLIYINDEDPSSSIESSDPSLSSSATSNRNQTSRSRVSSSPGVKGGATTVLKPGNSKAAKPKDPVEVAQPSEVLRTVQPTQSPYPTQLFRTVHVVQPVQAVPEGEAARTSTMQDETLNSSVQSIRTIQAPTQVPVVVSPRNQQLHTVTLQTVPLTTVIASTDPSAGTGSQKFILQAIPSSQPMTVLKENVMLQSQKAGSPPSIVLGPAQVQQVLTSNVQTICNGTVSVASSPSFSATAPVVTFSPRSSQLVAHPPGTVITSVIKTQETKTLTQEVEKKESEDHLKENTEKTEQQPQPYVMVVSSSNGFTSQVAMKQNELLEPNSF
Sequence of CRX (O43186 whole entry): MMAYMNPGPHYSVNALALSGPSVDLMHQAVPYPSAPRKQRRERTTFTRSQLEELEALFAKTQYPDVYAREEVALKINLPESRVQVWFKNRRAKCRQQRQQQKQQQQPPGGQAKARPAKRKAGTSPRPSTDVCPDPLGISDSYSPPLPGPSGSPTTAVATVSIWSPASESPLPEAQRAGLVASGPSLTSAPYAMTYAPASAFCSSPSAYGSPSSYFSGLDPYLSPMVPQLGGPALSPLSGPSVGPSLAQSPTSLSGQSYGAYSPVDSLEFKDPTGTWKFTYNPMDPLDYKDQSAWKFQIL

CATTTT
binding signal (FLI1): 1.24 fold enrichment (6-mer frequency, TF over GST control) | binding signal (ELK1): 1.04 fold enrichment (6-mer frequency, TF over GST control) | binding signal (GABPA): 1.23 fold enrichment (6-mer frequency, TF over GST control) | binding signal (ERG): 1.14 fold enrichment (6-mer frequency, TF over GST control) | binding signal (ELF1): 1.18 fold enrichment (6-mer frequency, TF over GST control) | binding signal (EHF): 1.16 fold enrichment (6-mer frequency, TF over GST control) | binding signal (SPI1): 1.39 fold enrichment (6-mer frequency, TF over GST control) | binding signal (SPIB): 1.23 fold enrichment (6-mer frequency, TF over GST control) | binding signal (ELK3): 1.15 fold enrichment (6-mer frequency, TF over GST control) | binding signal (FEV): 1.19 fold enrichment (6-mer frequency, TF over GST control) | binding signal (ETV5): 1.23 fold enrichment (6-mer frequency, TF over GST control) | binding signal (HSF1): 1.19 fold enrichment (6-mer frequency, TF over GST control) | binding signal (SPIC): 1.18 fold enrichment (6-mer frequency, TF over GST control) | binding signal (ELF4): 1.32 fold enrichment (6-mer frequency, TF over GST control) | binding signal (ELK4): 1.32 fold enrichment (6-mer frequency, TF over GST control) | binding signal (ETV2): 1.35 fold enrichment (6-mer frequency, TF over GST control) | binding signal (ELF3): 1.21 fold enrichment (6-mer frequency, TF over GST control) | binding signal (CRX): 1.04 fold enrichment (6-mer frequency, TF over GST control) | binding signal (ETV1): 1.24 fold enrichment (6-mer frequency, TF over GST control)
